Inconclusive results are not listed. Where a call stands in place of a potency, no number is given. Calls of active or inactive are those of the source. Calls follow the shape of the dose curve; as a rule, active = well fitted inhibition curve with a large enough effect; inconclusive = small, poorly fitted or top-dose-only effect; inactive = flat fitted curve, though single readings scatter.

Sequence of Calcium and integrin-binding protein 1 (Homo sapiens) (Q99828 whole entry, looked up): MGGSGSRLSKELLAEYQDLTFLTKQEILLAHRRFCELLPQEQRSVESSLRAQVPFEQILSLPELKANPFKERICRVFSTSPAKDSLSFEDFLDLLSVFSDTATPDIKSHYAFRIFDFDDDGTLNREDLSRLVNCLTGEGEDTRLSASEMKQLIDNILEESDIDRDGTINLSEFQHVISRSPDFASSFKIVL

This assay addresses Calcium and integrin-binding protein 1 (Homo sapiens) (UniProt Q99828). Description: Primary qHTS for Identification of Calcium Integrin Binding Protein 1 (CIB1) Competitor (AID 1508620).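 Also: GST tagged CIB1 binding a fluorescein labelled alphaIIb integrin peptide tracer; top concentration of the series differs between compounds.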 Conditions: CIB1-GST / FITC-alphaIIb peptide fluorescence polarization; series mostly up to 114 µM. Summed up:
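Fluorescence polarization competition: CIB1-GST (1 uM final) preincubated with compound 15 min at room temperature, then FITC-labeled alphaIIb peptide (100 nM final) added for another 15 min. Polarization read at Ex 480/Em 540.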
For orientation: qHTS replaces the single test concentration by a dilution series.
As for `Cc1ccsc1CN(C)c1ncnc2ccc(-c3ccc4c(c3)OCO4)cc12`, the Potency entry is “inactive”.
The same measure for `Cc1ccc(OCCn2c(CCNC(=O)c3ccc([N+](=O)[O-])cc3)nc3ccccc32)cc1`: “inactive”.
The same measure for `COc1ccc(C2Nc3ccccc3C(=O)N2Cc2ccc(Cl)cc2)cc1COc1ccc(NC(C)=O)cc1` (centres undefined): “inactive”; for `N#Cc1ccc(Nc2ncc(-c3cccc4ccccc34)o2)cc1`: “inactive”.
With `COc1ccccc1NS(=O)(=O)c1ccc2c(c1)CCC(=O)N2`, the Potency entry is “inactive”.
The same measure for `CC(=O)Nc1sc2c(c1-c1cc3ccccc3s1)CCNC2`: “inactive”; for `Cn1cnc(CCNc2ncnc3ccc(-c4ccc5c(c4)OCO5)cc23)c1`: “inactive”.
In the case of `Cc1cccc(NS(=O)(=O)c2ccc3c(c2)CCC(=O)N3)c1` it was “inactive”.
For the compound `CCC(=O)NC(c1cccs1)c1cc([N+](=O)[O-])c2cccnc2c1OC` (centres undefined), the Potency result is “inactive”.
On to `COC(=O)Nc1sc2c(c1C(N)=O)CCCC2`, for which the Potency entry is “inactive”.
Take `CCC(=O)Nc1ccc(OCc2cc(C3Nc4ccccc4C(=O)N3Cc3ccccc3)ccc2OC)cc1` (centres undefined): the Potency result is “inactive”.
Turning to `O=C1CCCC2=C1C(c1[nH]ncc1Cl)N=C(Nc1nc3cccc(Cl)c3o1)N2` (centres undefined), the Potency entry is “inactive”.
For `CC(C)Oc1cccc(-c2ccnc(N3CCC(C(N)=O)CC3)n2)c1`, the Potency result was “inactive”.
In the case of `CC(=O)Nc1sc2c(c1-c1nc3ccccc3s1)CCN(C(C)=O)C2` it was “inactive”; in that of `NC(=O)C1CCN(c2nc(-c3cccnc3)cs2)CC1`, “inactive”.
As to `Cc1cc(C)n2ncc(C(=O)Nc3ccc(S(C)(=O)=O)cc3)c2n1`, the Potency entry is “inactive”.
For the compound `COCCN1C(=O)c2ccccc2NC1c1ccc(OC)c(COc2c(C)cc(NC(C)=O)cc2C)c1` (centres undefined), the Potency result was “inactive”.
For `COc1ccc(S(=O)(=O)N2CCN(S(=O)(=O)c3ccc4c(c3)OCCO4)CC2)cc1`, the Potency entry was “inactive”.
As to `O=C(NC1CCCc2c1cnn2-c1ccc(F)cc1F)c1ccn[nH]1` (centres undefined), the Potency result was “inactive”.
The same measure for `CN(C)c1ccc(C2N=C(Nc3nc4ccccc4o3)NC3=C2C(=O)CCC3)cc1` (centres undefined): “inactive”; for `O=C1CCCC2=C1C(c1[nH]ncc1Cl)N=C(Nc1nc3ccccc3s1)N2` (centres undefined): “inactive”.
The same measure for `Cc1cc2c(s1)c1cnn(Cc3ccc(-n4cncn4)cc3)c(=O)c1n2C`: “inactive”; for `Cc1ccc2nc3sc(C(=O)N4CCN(C5CCN(C)CC5)CC4)cc3cc2c1`: “inactive”; for `CC(=O)Nc1ccc(C(=O)Nc2ccc(-c3nc4ccccc4[nH]3)cc2)cc1`: “inactive”.
The same measure for `COc1cccc(C2c3c(ncn(-c4cccc(C#N)c4)c3=N)Oc3ccc4ccccc4c32)c1` (centres undefined): “inactive”; for `Oc1ccc(Nc2nc(-c3ccncc3)nc3ccccc23)cc1F`: “inactive”; for `O=C(Nc1cncc(-c2cccnc2)c1)c1cccs1`: “inactive”.
Regarding `O=C1CCCC2=C1C(c1[nH]ncc1Cl)NC(=NCCc1ccc(O)cc1)N2` (centres undefined), the Potency entry was “inactive”.
Consider `Cc1cccc(-n2cnc3cc(C(=O)N4CCCC(C(F)(F)F)C4)ccc32)c1` (centres undefined), for which the Potency entry was “inactive”.
As for `CC(C)c1ccccc1-c1ncc(N)c(NCc2ccc(-c3cccnc3)cc2)n1`, the Potency entry was “inactive”.
Regarding `Cc1ccc(S(=O)(=O)Nc2cccc3ccc(C)nc23)cc1`, the Potency result was “inactive”.
The same measure for `CN1CCN(c2ccc(NC(=O)c3cccs3)cn2)CC1`: “inactive”.
In the case of `N#CC1=C(Nc2nc3ccccc3o2)OC2=C(C(=O)CCC2)C1c1[nH]ncc1Cl` (centres undefined), the Potency result was “inactive”.
With `CCc1ccc(NC(=O)c2cnn3c(C)cc(-c4ccccc4)nc23)cc1`, the Potency result was “inactive”.
The same measure for `Cc1ccc(NS(=O)(=O)c2cccc(F)c2)cc1C`: “inactive”; for `Cc1csc(CNc2ncnc3ccc(-c4ccc(C(=O)O)o4)cc23)n1`: “inactive”.
`CC(=O)Nc1sc2c(c1-c1cnn(C(C)=O)c1)CCNC2`: the Potency result is “inactive”.
As for `CN(Cc1ccco1)c1ncnc2ccc(-c3cccc(Cl)c3)cc12`, the Potency entry is “inactive”.
For the compound `O=C(O)c1ccc(O)c2ncc(N3CC(N4CCOCC4)C3)cc12`, the Potency entry is “inactive”.

(Values after PubChem BioAssay (NCATS).)
